# Rows were chosen to be rich in hits. Some 3.7% of all compounds tested hit in one or more screens of this group.
# MazF activator – activators of E. coli MazEF toxin-antitoxin RNase, primary screen, biochemical, fluorescence, uHTS | 350,000 tested, 0.32% active | FAM/BHQ RNA-DNA oligo cleavage fluorescence, 5 h | activation, % at 20 µM | Endoribonuclease toxin MazF (Escherichia coli (strain K12)), P0AE70 | AID 504720, 2011; in the data active = activation above about 50%
# Target sequence (P0AE70 whole entry, looked up): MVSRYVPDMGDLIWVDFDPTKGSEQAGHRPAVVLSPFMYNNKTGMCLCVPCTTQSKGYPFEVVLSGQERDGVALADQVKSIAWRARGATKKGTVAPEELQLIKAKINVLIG
# Anthrax LF inh2 – Bacillus anthracis LF protease inhibitors, primary screen, biochemical, multiplex microsphere, MLPCN library | Lethal factor (Bacillus anthracis), P15917 | multiplex microsphere protease cleavage assay | inhibition, % at 10 µM | 360,000 tested, 0.12% active
# BoNT-F LC inh – BoNT/F light chain protease inhibitors, primary screen, biochemical, flow cytometry, MLPCN library; 360,000 tested, 0.22% active; Multiplex microsphere protease cleavage assay; AID 588497, 2011; inhibition, % at 10 µM; Botulinum neurotoxin type F light chain protease (Clostridium botulinum); in the data active = inhibition above about 35%, passing the limit was not always enough; inconclusive = no clear call, values can overlap the other calls
# Autofluor counter – flagged as autofluorescent in microsphere protease counterscreen; 360,000 tested, 3.1% active; fluorescence intensity (no concentration beside the values); compound autofluorescence counterscreen, microsphere flow cytometry; active compounds read high; in the data active = fluorescence intensity above about 16000; inconclusive = no clear call, values can overlap the other calls
# BoNT-A LC inh2 – BoNT/A light chain protease inhibitors, primary screen, biochemical, flow cytometry, MLPCN library; Botulinum neurotoxin type A light chain protease (Clostridium botulinum A str. ATCC 3502); multiplex microsphere protease substrate cleavage; inhibition, % at 10 µM; 360,000 tested, 0.17% active
# A number is an active result; – = inactive; ? = inconclusive; · = not tested or not shown. Cut-off read from the data, not from the text of the source, unless noted: active = inhibition above about 30%; inconclusive = no clear call, values can overlap the other calls; inactive = below that.
SMILES,MazF activator,Anthrax LF inh2,BoNT-F LC inh,Autofluor counter,BoNT-A LC inh2
Cc1ccc(NC(=O)Cn2cccc2)cc1Cl,–,–,–,–,–
O=C(c1cccs1)c1coc2ccc(O)c(CN(CCO)CCO)c12,–,–,–,21865,–
CC1CCCCN1S(=O)(=O)c1ccc(S(=O)(=O)N2CCN(C)CC2)cc1 (stereo not given),–,–,–,–,–
COC(=O)C1CCN(C(=O)/C=C/c2ccc(OC)cc2)CC1,–,35,–,?,–
Cc1cc(C)cc(C(=O)N2CC(C)OC(C)C2)c1 (stereo not given),–,–,–,22829,?
COc1cc(C(=O)NN=Cc2ccc(N(C)C)cc2)cc(OC)c1OC,–,–,–,–,–
O=C(Nc1cccc(-n2cccn2)c1)C1CCCN(Cc2ccc(C#CCCO)cc2)C1 (stereo not given),–,–,–,–,–
Nc1c(-c2cccs2)cnn1-c1nc(-c2ccc(Cl)cc2Cl)cs1,–,–,–,23441,?
Cc1nc(NC(=O)c2cccc(-c3cc4ccccc4oc3=O)c2)ccc1Br,84,–,–,–,–
NC(=O)c1ccccc1Nc1nc(NCCO)nc(N2CCCC2)n1,–,–,–,–,–
O=C(CSc1nnc(Nc2ccccc2)s1)NC1CCCC1,–,–,–,–,–
Cc1onc(-c2c(F)cccc2Cl)c1C(=O)OCc1nnc(-c2ccccc2)o1,–,–,–,–,–
Cc1cccc(-c2nn(-c3ccccc3)cc2C(=O)N2CCN(C3CCS(=O)(=O)C3)CC2)c1 (stereo not given),–,·,·,·,·
O=C(c1cccn2c(=O)c3cc(Cl)ccc3nc12)N1CCOCC1,–,–,–,23073,?
Cc1ccc2nc(NC(=O)CN(C)S(=O)(=O)c3ccc(Br)s3)sc2c1,–,–,–,–,–
O=C(CSc1nc2ccccc2c(=O)n1CCC(=O)N1CCCCC1)NCc1ccccc1,–,–,–,23326,?
O=C(c1cnc2n(c1=O)CCS2)N(c1ccccc1)C1CCCCC1,–,–,–,–,–
COC(=O)/C(N=Nc1cccc(C(F)(F)F)c1)=C(\C)O,–,–,–,–,–
O=C(NCc1ccccn1)c1ccc(Cl)s1,–,–,–,–,–
O=C1CCC(C(=O)OCC(=O)Nc2ccc(SC(F)F)cc2)=NN1,–,–,–,–,–
Cc1ccc(N2CC(C(N)=O)CC2=O)cc1 (stereo not given),–,–,–,18778,?
CCOC(=O)C1=CN(Cc2ccco2)S(=O)(=O)NC1c1cccc(OC)c1 (stereo not given),–,–,–,–,–
CCCCn1c(N)c(N(CC(C)C)C(=O)C2CCN(S(=O)(=O)c3ccccc3)CC2)c(=O)[nH]c1=O,–,–,–,–,–
COc1ccc(N(C(=O)c2ccco2)S(=O)(=O)c2ccccc2)cc1,–,–,–,–,–
CCOc1ccc(C(C)NC(=O)c2ccc3c(c2)NC(=O)C(C)S3)cc1OCC (stereo not given),–,–,–,–,–
SMILES,MazF activator,Anthrax LF inh2,BoNT-F LC inh,Autofluor counter,BoNT-A LC inh2
CC1=C(C(=O)N(C(C)C)C(C)C)CC(CC(=O)NCCc2ccccn2)C(=O)N1Cc1ccc(F)cc1 (stereo not given),·,–,–,–,–
Cc1ccc(-n2c(C)cc(/C=N/NC(=O)c3ccncc3)c2C)c(C)c1,–,–,–,22871,–
N#CCC(=O)N/N=C\c1cccc(OC/C=C/c2ccccc2)c1,–,–,–,–,–
Cc1ccc2nc(C(F)OC(F)(F)F)[nH]c2c1 (stereo not given),–,–,–,17272,–
O=C(NCc1ccccn1)c1ccc(Cl)cc1Cl,–,–,–,18047,–
Cc1cc(C)c(C#N)c(SCc2ccc(C(=O)O)cc2)n1,–,32,?,–,–
CC(c1cccs1)N(Cc1ccco1)C(=O)Nc1ccc(Cl)c(Cl)c1 (stereo not given),–,–,–,17014,–
O=C(O)CCCC(=O)OCCCCc1cccs1,–,–,–,19404,?
Cc1c(NC(=O)CSc2ccc(Cl)cc2)cccc1-c1nc2cc(Cl)ccc2o1,129,–,–,–,–
c1ccc2sc(-c3ccc4c(c3)OCO4)nc2c1,–,–,–,21120,–
Cc1ccccc1CN1C(=O)c2ccccc2C1c1nnnn1-c1ccc2c(c1)OCCO2 (stereo not given),·,–,–,–,–
CC(=O)N1C(=O)C2(NCC(C)N2)c2ccccc21 (stereo not given),·,–,–,–,–
COC(=O)/C=C1\C(=O)N(c2nc3ccccc3s2)C(=S)N1c1ccc(F)cc1,57.7,–,–,–,–
C=C(C)CN(CC)c1nc(N)c(C#N)c(CC#N)c1C#N,–,–,–,20294,?
CCOC(=O)C1CCN(Cc2cnc(NC(=O)OC)s2)CC1,–,?,?,?,?
CCC(C)NC(=O)c1ccc(CNS(=O)(=O)c2ccc3c(c2)C(C)(C)C(=O)N3C)cc1 (stereo not given),107,–,–,–,–
O=c1[nH]c2cc3c(cc2cc1CN(Cc1cccnc1)Cc1nnnn1Cc1ccco1)OCCO3,54.4,–,–,–,–
O=C(Nc1ccccc1)c1n[nH]c(Cn2cncn2)n1,–,–,–,23808,–
CN(Cc1ccccc1)C(=O)c1cnc2n(c1=O)CCS2,–,–,–,19652,?
CCOC(=O)c1cccc(NC(=O)CSc2nnnn2C)c1,–,–,–,–,–
COc1cc(OC)cc(C(=O)NCCNc2nc3cc(C)cc(C)c3cc2C#N)c1,–,–,–,–,–
COc1ccc(S(=O)(=O)NCCOc2ccccc2)cc1OC,–,–,–,22108,–
COc1ccc(NC(=O)C2CCN(S(=O)(=O)c3cccc4nonc34)CC2)cc1OC,–,–,–,–,–
COc1ccc(CNC(=O)CN(Cc2ccccc2)S(=O)(=O)c2ccc(Cl)cc2)cc1,–,–,–,22889,–
Cc1cc(C)n(-c2ccc(OCC(=O)O)nn2)n1,–,–,–,23964,–
SMILES,MazF activator,Anthrax LF inh2,BoNT-F LC inh,Autofluor counter,BoNT-A LC inh2
c1ccc(Cc2nn3c(COc4ccccc4)nnc3s2)cc1,–,–,–,24302,–
O=C(c1cccn2c(=O)c3ccccc3nc12)N1CCN(Cc2ccc3c(c2)OCO3)CC1,–,–,–,20636,–
CC[C@H]1C/C=C\Cc2ccccc2[C@@H](C(=O)C[C@@H](O)CC(C)=O)OC1=O,–,–,–,–,–
CCOC(=O)c1cnc(-n2cc(C)cn2)nc1Nc1ccccc1OCC,–,–,–,23982,–
Cc1ccc(NC(=O)C(=O)Nc2ccc(C)cn2)nc1,–,–,–,–,–
Cc1ccc(S(=O)(=O)N2CCOCC2)c2nsnc12,–,–,–,17116,–
CCOC(=O)C1=C(O)/C(=C/c2ccc(-c3ccccc3C(=O)O)o2)SC1=Nc1ccc(C)cc1,–,–,–,–,–
CCOn1c(-n2nc(C)cc2C)nc2ccccc2c1=O,–,–,–,20487,–

# Screening data as filed in PubChem.
